The full data set covers some 8,800 targets. This sample favours those with a hit. About 0.5% of all pairs of compound and target were hits.
Assays:
Assay in all cases: log2 fold change, soluble protein after heating vs DMSO (PISA); higher = thermal stabilisation; K562 lysate, 10 uM; active = over 0.2 and 3.5 SD of the protein, either way, in both replicates (recomputed)
erlotinib = compound: C#Cc1cccc(Nc2ncnc3cc(OCCOC)c(OCCOC)cc23)c1 [erlotinib]
Outline: (§1)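 Following dounce homogenisation of K562 pellets in PBS pH 7.4 with 1 mM MgCl2, crude extract at 1 mg/mL protein was incubated for 30 min with 10 μM compound. Aliquots were then heated for 3 min over 48°C-58°C and pooled, NP-40 was added to 0.5% at 4°C, and soluble protein was recovered as the supernatant at 21,000xg for 90 min. Channel-sum-equalised TMTpro 16plex LC-MS/MS quantified this protein. Each value, from duplicates, is a log-two fold change in thermal stability relative to solvent controls.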

[1] = compound: C/C(=N\NC(=O)C1=CC(=CC=C1)S(=O)(=O)N2CCOCC2)/C3=C(C=CC(=C3)Cl)O
Outline: as §1

[2] = compound: C1=CC(=CC=C1C2=NC3=C(N2)C=C(C=C3)C(=O)N)OC4=CC=C(C=C4)Cl
Outline: as §1

[3] = compound: C1=CC2=C(C=CC(=C2)/C=C\3/C(=O)NC(=NCC4=CC=CS4)S3)N=C1
Outline: as §1

[4] = compound: C1=CC2=NC=CN=C2C=C1/C=C/3\C(=O)NC(=O)S3
Outline: as §1

[5] = compound: C1=CC=C(C=C1)C2=NC(=C(N2)C3=CC=NC=C3)C4=CC(=C(C=C4)Cl)O
Outline: as §1

[6] = compound: C1=CC=C2C(=C1)C3=NNC4=CC=CC(=C43)C2=O
Outline: as §1

[7] = compound: C1CCN(C1)C(=O)NC2=CC=CC(=C2)NC3=NC=C(C(=N3)NCCC4=CN=CN4)Br
Outline: as §1

[8] = compound: C1CN(CCC1(CC2=CC=C(C=C2)Cl)N)C3=NC=NC4=C3C=CN4
Outline: as §1

IRAK-1-4 Inhibitor I = compound: C1COCCN1CCN2C3=CC=CC=C3N=C2NC(=O)C4=CC(=CC=C4)[N+](=O)[O-] [IRAK-1-4 Inhibitor I]
Outline: as §1

Measured: log2 fold change

GART (UniProt P22102)
UniProt P22102, sequence (P22102 whole entry, looked up): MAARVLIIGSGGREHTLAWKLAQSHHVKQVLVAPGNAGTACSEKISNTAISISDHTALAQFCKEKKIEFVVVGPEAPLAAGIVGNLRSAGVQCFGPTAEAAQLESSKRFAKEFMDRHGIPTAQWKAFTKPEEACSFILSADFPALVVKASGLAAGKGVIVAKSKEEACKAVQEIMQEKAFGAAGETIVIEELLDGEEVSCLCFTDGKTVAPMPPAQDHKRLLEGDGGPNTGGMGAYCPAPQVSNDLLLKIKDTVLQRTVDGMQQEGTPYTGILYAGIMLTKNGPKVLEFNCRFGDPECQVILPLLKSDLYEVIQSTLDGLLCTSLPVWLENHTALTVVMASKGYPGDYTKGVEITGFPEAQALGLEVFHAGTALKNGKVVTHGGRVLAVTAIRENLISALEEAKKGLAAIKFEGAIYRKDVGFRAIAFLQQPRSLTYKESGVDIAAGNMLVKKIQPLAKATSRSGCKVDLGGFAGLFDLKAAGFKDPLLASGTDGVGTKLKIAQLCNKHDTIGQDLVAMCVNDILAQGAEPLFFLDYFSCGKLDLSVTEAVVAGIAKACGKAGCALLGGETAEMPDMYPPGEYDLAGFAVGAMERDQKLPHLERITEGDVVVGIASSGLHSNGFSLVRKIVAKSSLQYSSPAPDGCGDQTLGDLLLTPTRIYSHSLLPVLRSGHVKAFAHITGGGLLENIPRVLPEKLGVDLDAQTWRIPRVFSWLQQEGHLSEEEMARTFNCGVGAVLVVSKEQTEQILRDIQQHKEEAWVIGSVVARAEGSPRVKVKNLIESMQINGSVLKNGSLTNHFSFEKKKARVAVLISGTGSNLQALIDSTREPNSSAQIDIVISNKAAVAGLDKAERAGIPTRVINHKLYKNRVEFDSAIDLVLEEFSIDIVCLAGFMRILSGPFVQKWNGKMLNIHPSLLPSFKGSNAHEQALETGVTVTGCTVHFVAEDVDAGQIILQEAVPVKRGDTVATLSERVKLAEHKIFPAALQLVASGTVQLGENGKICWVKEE
inactive: erlotinib -0.007 | [1] 0.022 | [2] -0.025 | [3] -0.013 | [4] 0.016 | [5] 0.015 | [6] -0.011 | [7] -0.001 | [8] -0.003 | IRAK-1-4 Inhibitor I 0.005

ENO1, A0A2R8YEM5
inactive: erlotinib -0.019 | [1] 0.004 | [2] 0.011 | [3] -0.017 | [4] 0.031 | [5] 0.016 | [6] 0.009 | [7] 0 | [8] 0.032 | IRAK-1-4 Inhibitor I -0.031

ERCC4 (UniProt Q92889)
inactive: erlotinib -0.008 | [1] -0.04 | [2] 0.033 | [3] 0.015 | [4] -0.021 | [5] -0.003 | [6] -0.096 | [7] -0.006 | [8] 0.051 | IRAK-1-4 Inhibitor I 0.029

FAM118A (UniProt Q9NWS6)
UniProt Q9NWS6, sequence (Q9NWS6 whole entry, looked up): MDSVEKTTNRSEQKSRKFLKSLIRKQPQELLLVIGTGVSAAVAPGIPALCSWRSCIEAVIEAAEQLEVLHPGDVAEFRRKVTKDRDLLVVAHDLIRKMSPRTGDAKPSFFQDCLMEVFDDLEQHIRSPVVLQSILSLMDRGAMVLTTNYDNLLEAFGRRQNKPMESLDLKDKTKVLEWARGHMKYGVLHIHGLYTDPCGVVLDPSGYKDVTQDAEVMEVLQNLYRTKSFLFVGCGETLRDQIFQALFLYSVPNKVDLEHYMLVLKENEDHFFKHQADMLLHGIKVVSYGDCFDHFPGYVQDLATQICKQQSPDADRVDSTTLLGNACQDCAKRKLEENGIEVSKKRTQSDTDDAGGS
inactive: erlotinib 0.03 | [1] -0.03 | [2] -0.016 | [3] 0.022 | [4] 0.029 | [5] 0.012 | [6] -0.006 | [7] 0.021 | [8] 0.048 | IRAK-1-4 Inhibitor I 0.051

EDARADD (UniProt Q8WWZ3)
UniProt Q8WWZ3, sequence (Q8WWZ3 whole entry, looked up): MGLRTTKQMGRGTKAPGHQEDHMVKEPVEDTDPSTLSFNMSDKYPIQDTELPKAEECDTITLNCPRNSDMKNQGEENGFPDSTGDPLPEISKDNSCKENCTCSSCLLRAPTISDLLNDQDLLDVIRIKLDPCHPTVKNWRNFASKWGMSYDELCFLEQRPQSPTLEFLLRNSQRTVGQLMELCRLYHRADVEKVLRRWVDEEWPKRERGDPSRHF
inactive: erlotinib 0.013 | [1] -0.022 | [2] 0.045 | [3] 0.019 | [4] -0.027 | [5] 0.049 | [6] -0.03 | [7] -0.035 | [8] -0.064 | IRAK-1-4 Inhibitor I 0.031

EIF2B4 (UniProt Q9UI10)
inactive: erlotinib 0.066 | [1] -0.063 | [2] -0.027 | [3] -0.178 | [4] -0.02 | [5] -0.121 | [6] 0.105 | [7] -0.009 | [8] 0.07 | IRAK-1-4 Inhibitor I 0.118

EIF2B3 (UniProt Q9NR50)
UniProt Q9NR50, sequence (Q9NR50 whole entry, looked up): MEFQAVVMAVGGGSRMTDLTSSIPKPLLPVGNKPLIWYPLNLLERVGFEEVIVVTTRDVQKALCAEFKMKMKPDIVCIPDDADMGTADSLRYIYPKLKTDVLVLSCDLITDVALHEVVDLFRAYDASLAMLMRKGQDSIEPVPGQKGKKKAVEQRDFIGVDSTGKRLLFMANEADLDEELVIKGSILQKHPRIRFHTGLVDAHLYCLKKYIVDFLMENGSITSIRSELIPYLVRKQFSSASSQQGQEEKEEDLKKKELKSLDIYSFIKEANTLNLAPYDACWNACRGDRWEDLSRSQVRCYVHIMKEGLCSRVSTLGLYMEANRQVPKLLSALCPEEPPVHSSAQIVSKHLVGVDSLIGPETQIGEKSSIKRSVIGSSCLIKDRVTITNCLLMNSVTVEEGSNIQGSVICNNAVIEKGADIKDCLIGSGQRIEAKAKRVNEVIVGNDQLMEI
inactive: erlotinib 0.01 | [1] 0.029 | [2] -0.019 | [3] -0.009 | [4] 0.024 | [5] 0.001 | [6] -0.003 | [7] 0.014 | [8] 0.018 | IRAK-1-4 Inhibitor I -0.01

DSTN (UniProt P60981)
UniProt P60981, sequence (P60981 whole entry, looked up): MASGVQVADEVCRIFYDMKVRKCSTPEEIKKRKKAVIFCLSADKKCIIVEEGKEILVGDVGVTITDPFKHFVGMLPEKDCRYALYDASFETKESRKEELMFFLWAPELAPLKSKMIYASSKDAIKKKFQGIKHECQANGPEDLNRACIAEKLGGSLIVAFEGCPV
inactive: erlotinib -0.038 | [1] -0.027 | [2] -0.007 | [3] 0.014 | [4] 0.013 | [5] 0 | [6] 0.005 | [7] -0.021 | [8] -0.012 | IRAK-1-4 Inhibitor I -0.007

FBXO9 (UniProt Q9UK97)
UniProt Q9UK97, sequence (Q9UK97 whole entry, looked up): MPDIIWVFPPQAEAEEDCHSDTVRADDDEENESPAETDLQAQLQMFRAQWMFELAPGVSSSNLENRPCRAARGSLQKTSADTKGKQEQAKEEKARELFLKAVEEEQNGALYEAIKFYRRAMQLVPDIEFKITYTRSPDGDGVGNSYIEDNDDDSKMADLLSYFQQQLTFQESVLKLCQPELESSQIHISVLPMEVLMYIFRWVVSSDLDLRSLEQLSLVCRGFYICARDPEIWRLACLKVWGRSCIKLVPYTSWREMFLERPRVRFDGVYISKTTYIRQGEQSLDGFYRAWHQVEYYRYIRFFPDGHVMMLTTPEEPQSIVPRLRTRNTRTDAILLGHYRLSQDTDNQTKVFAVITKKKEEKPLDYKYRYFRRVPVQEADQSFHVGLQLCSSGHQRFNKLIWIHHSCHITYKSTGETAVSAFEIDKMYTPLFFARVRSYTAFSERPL
inactive: erlotinib -0.06 | [1] 0.126 | [2] 0.091 | [3] 0.013 | [4] 0.086 | [5] 0.01 | [6] -0.032 | [7] 0.019 | [8] -0.108 | IRAK-1-4 Inhibitor I -0.005

ENO1 isoform 2 (UniProt P06733)
inactive: erlotinib -0.02 | [1] -0.039 | [2] -0.035 | [3] -0.021 | [4] -0.016 | [5] -0.003 | [6] -0.066 | [7] -0.033 | [8] 0.027 | IRAK-1-4 Inhibitor I 0.015

GIGYF2 (UniProt Q6Y7W6)
UniProt Q6Y7W6, sequence (Q6Y7W6 whole entry, looked up): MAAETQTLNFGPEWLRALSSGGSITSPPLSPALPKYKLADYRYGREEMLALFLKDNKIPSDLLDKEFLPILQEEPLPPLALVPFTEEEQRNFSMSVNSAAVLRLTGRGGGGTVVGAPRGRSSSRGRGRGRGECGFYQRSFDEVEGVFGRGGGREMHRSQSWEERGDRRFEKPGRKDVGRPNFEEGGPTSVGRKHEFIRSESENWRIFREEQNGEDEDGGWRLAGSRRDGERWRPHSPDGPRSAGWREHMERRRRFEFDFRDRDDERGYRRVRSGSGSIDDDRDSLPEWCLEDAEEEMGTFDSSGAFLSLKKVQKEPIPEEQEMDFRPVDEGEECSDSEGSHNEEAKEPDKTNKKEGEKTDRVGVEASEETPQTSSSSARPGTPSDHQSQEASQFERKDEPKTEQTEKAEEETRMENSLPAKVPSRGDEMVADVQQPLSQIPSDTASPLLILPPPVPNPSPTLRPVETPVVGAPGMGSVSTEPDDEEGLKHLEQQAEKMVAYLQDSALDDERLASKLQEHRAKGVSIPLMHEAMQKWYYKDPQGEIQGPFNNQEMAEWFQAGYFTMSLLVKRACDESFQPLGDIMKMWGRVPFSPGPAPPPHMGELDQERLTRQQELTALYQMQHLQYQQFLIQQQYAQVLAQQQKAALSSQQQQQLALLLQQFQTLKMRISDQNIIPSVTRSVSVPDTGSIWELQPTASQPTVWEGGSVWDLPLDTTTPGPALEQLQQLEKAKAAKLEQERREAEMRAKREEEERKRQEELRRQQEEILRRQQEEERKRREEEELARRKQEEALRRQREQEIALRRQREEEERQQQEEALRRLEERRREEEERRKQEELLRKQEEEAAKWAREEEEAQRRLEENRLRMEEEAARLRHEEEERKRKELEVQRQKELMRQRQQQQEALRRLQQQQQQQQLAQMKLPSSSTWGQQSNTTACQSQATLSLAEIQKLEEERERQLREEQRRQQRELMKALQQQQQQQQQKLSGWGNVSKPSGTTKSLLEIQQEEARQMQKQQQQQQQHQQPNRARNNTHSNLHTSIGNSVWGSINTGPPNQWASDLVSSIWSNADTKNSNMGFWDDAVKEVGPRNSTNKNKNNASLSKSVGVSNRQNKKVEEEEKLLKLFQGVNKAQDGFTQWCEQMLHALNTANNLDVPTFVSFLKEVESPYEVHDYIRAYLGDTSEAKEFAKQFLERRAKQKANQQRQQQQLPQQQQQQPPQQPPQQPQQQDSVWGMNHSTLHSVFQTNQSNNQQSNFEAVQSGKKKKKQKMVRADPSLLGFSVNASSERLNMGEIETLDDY
inactive: erlotinib -0.011 | [1] -0.033 | [2] -0.024 | [3] -0.016 | [4] 0.018 | [5] 0.005 | [6] -0.005 | [7] 0.006 | [8] -0.005 | IRAK-1-4 Inhibitor I 0.002

ERI1 (UniProt Q8IV48)
inactive: erlotinib -0.015 | [1] 0.073 | [2] -0.009 | [3] 0.019 | [4] -0.028 | [5] 0.134 | [6] -0.03 | [7] -0.009 | [8] -0.036 | IRAK-1-4 Inhibitor I -0.111

GAPVD1 isoform 6 (UniProt Q14C86)
inactive: erlotinib 0.01 | [1] 0 | [2] -0.051 | [3] 0.01 | [4] 0.019 | [5] 0 | [6] -0.013 | [7] 0.007 | [8] -0.025 | IRAK-1-4 Inhibitor I -0.015

EIF2B4 isoform 2 (UniProt Q9UI10)
inactive: erlotinib 0.031 | [1] 0.027 | [2] 0.008 | [3] 0.041 | [4] 0.009 | [5] 0.013 | [6] -0.04 | [7] -0.006 | [8] -0.008 | IRAK-1-4 Inhibitor I 0.03

FIG4 (UniProt Q92562)
UniProt Q92562, sequence (Q92562 whole entry, looked up): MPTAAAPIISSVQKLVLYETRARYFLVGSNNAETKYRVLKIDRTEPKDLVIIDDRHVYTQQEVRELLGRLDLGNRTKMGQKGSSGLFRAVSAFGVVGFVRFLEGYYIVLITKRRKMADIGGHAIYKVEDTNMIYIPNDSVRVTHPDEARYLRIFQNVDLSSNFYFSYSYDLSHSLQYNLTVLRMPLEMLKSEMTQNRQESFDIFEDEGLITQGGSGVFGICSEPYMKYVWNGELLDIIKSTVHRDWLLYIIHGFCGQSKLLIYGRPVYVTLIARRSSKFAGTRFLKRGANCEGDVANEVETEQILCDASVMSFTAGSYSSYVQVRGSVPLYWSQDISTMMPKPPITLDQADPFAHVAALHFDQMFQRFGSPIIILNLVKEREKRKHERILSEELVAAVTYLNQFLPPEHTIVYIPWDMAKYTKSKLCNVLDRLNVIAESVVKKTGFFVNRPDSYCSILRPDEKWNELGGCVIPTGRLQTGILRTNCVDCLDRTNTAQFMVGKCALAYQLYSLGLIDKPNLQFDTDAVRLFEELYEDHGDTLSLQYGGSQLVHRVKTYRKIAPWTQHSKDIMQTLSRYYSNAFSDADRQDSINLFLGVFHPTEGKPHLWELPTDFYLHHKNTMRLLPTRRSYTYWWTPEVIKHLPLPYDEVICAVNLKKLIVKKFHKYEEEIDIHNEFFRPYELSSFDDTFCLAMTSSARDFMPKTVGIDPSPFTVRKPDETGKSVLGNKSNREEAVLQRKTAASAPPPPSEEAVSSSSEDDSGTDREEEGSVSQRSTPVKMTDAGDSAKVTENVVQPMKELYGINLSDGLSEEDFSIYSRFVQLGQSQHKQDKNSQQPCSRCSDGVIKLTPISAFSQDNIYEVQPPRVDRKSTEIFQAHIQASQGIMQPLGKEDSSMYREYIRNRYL
inactive: erlotinib 0.032 | [1] -0.032 | [2] -0.029 | [3] 0 | [4] 0.007 | [5] 0.064 | [6] 0.02 | [7] 0.061 | [8] -0.053 | IRAK-1-4 Inhibitor I 0.003
